Experimental data reported in PubChem BioAssay.
Results filed as inconclusive are left out. Active and inactive are the calls of the source.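 Rule for the calls, unless noted: active = normalized viability below 100% at a tested concentration; inactive = the rest.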

Columns and labels:
[1] = growth inhibition of DIPG glioma cells, dose response, cell-based, SU-DIPG-XVII, MIPE5.0, CellTiter-Glo, qHTS (AID 1347060; cut-off not given, nearly all actives have AC50 up to about 26 µM;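 note: cells exposed to compound for 48 hours before viability readout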); conditions: SU-DIPG-XVII viability, CellTiter-Glo ATP luminescence
[2] = growth inhibition of DIPG glioma cells, dose response, cell-based, SU-DIPG-XIII, MIPE4.0, CellTiter-Glo, qHTS (AID 1347061; cut-off not given, nearly all actives have AC50 up to about 37 µM;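 note: cells exposed to compound for 48 hours before readout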); conditions: SU-DIPG-XIII viability, CellTiter-Glo ATP luminescence
[3] = growth inhibition of DIPG glioma cells, dose response, cell-based, JHH-DIPG-1, MIPE4.0, CellTiter-Glo, qHTS (AID 1347062; cut-off not given, nearly all actives have AC50 up to about 27 µM;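 note: cells exposed to compound for two days before readout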); conditions: JHH-DIPG-1 viability, CellTiter-Glo ATP luminescence
[4] = growth inhibition of DIPG glioma cells, dose response, cell-based, SU-DIPG-IV, MIPE4.0, CellTiter-Glo, qHTS (AID 1347063; cut-off not given, nearly all actives have AC50 up to about 30 µM;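 note: compound exposure lasted 48 hours before the viability readout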); conditions: SU-DIPG-IV viability, CellTiter-Glo ATP luminescence
[5] = growth inhibition of DIPG glioma cells, dose response, cell-based, SU-DIPG-XIII, MIPE5.0, CellTiter-Glo, qHTS (AID 1347064; cut-off not given, nearly all actives have AC50 up to about 23 µM;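 note: cells exposed to compound for 48 hours before the viability read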); conditions: SU-DIPG-XIII viability, CellTiter-Glo ATP luminescence
[6] = viability loss in pontine glioma line – cell-based, SU-DIPG-XXV, MIPE5.0, CellTiter-Glo, qHTS, dose response (AID 1347065; cut-off not given, nearly all actives have AC50 up to about 26 µM;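 note: cells exposed to compound for 48 hours before ATP readout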); conditions: CellTiter-Glo ATP luminescence
[7] = SU-DIPG-VI glioma cell viability, MIPE4.0 library, CellTiter-Glo luminescence, qHTS (AID 1347066; cut-off not given, nearly all actives have AC50 up to about 30 µM;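 note: cells exposed to compound for 48 hours before readout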); conditions: CellTiter-Glo ATP luminescence
[8] = JHH-DIPG-1 glioma cell viability, MIPE5.0 library, CellTiter-Glo luminescence, qHTS (AID 1347067; cut-off not given, nearly all actives have AC50 up to about 26 µM;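 note: cells exposed to compound for 48 hours before readout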); conditions: JHH-DIPG-1 glioma viability, CellTiter-Glo ATP luminescence
[9] = SU-DIPG-XXV glioma cell viability, MIPE5.0 library, qHTS (AID 1347068; cut-off not given, nearly all actives have IC50 up to about 30 µM)
[10] = ovarian cancer cell viability with rucaparib, profiling panel, oncology-focused library, rucaparib conditional (AID 1508598); conditions: patient-derived ovarian cancer cells, CellTiter-Glo viability, 144 h, stronger effect = lower value

C=CC(=O)N1CCC[C@@H](n2nc(-c3ccc(Oc4ccccc4)cc3)c3c(N)ncnc32)C1
active: AC50 [1] 5.9 µM | AC50 [2] 18.7 µM | AC50 [3] 23.5 µM | AC50 [4] 5.26 µM | AC50 [5] 20.9 µM | AC50 [6] 9.34 µM | AC50 [7] 16.6 µM | AC50 [8] 16.6 µM | viability ([10]; at 0.000305 µM, OCI-C5x cells, with rucaparib 10 µM, 100% = cells with rucaparib alone) 99.2% | viability ([10]; at 0.000305 µM, OCI-P5x cells, with rucaparib 20 µM, 100% = cells with rucaparib alone) 88.6% | viability ([10]; at 0.000305 µM, OCI-P5x cells, without rucaparib) 94.3% | viability ([10]; at 0.00122 µM, OCI-P5x cells, with rucaparib 20 µM, 100% = cells with rucaparib alone) 77.7% | viability ([10]; at 0.00122 µM, OCI-P5x cells, without rucaparib) 48.3% | viability ([10]; at 0.00488 µM, OCI-P5x cells, with rucaparib 20 µM, 100% = cells with rucaparib alone) 95.6% | viability ([10]; at 0.0195 µM, OCI-P5x cells, with rucaparib 20 µM, 100% = cells with rucaparib alone) 93.8% | viability ([10]; at 0.0781 µM, OCI-P5x cells, with rucaparib 20 µM, 100% = cells with rucaparib alone) 86.9% | viability ([10]; at 0.313 µM, OCI-P5x cells, with rucaparib 20 µM, 100% = cells with rucaparib alone) 86.1% | viability ([10]; at 0.313 µM, OCI-P5x cells, without rucaparib) 91.8% | viability ([10]; at 1.25 µM, OCI-P5x cells, with rucaparib 20 µM, 100% = cells with rucaparib alone) 92.3% | viability ([10]; at 1.25 µM, OCI-P5x cells, without rucaparib) 93.7% | viability ([10]; at 5 µM, OCI-P5x cells, with rucaparib 20 µM, 100% = cells with rucaparib alone) 57.3% | viability ([10]; at 5 µM, OCI-P5x cells, without rucaparib) 88.7%
inactive: outcome [9] | viability ([10]; at 0.000305 µM, OCI-C5x cells, without rucaparib) 119% | viability ([10]; at 0.00122 µM, OCI-C5x cells, with rucaparib 10 µM, 100% = cells with rucaparib alone) 108% | viability ([10]; at 0.00122 µM, OCI-C5x cells, without rucaparib) 118% | viability ([10]; at 0.00488 µM, OCI-C5x cells, with rucaparib 10 µM, 100% = cells with rucaparib alone) 106% | viability ([10]; at 0.00488 µM, OCI-C5x cells, without rucaparib) 108% | viability ([10]; at 0.00488 µM, OCI-P5x cells, without rucaparib) 103% | viability ([10]; at 0.0195 µM, OCI-C5x cells, with rucaparib 10 µM, 100% = cells with rucaparib alone) 112% | viability ([10]; at 0.0195 µM, OCI-C5x cells, without rucaparib) 112% | viability ([10]; at 0.0195 µM, OCI-P5x cells, without rucaparib) 103% | viability ([10]; at 0.0781 µM, OCI-C5x cells, with rucaparib 10 µM, 100% = cells with rucaparib alone) 114% | viability ([10]; at 0.0781 µM, OCI-C5x cells, without rucaparib) 111% | viability ([10]; at 0.0781 µM, OCI-P5x cells, without rucaparib) 100% | viability ([10]; at 0.313 µM, OCI-C5x cells, with rucaparib 10 µM, 100% = cells with rucaparib alone) 112% | viability ([10]; at 0.313 µM, OCI-C5x cells, without rucaparib) 120% | viability ([10]; at 1.25 µM, OCI-C5x cells, with rucaparib 10 µM, 100% = cells with rucaparib alone) 108% | viability ([10]; at 1.25 µM, OCI-C5x cells, without rucaparib) 125% | viability ([10]; at 5 µM, OCI-C5x cells, with rucaparib 10 µM, 100% = cells with rucaparib alone) 113% | viability ([10]; at 5 µM, OCI-C5x cells, without rucaparib) 121%
